Giardia killer: Giardia lamblia killing | actives 0.15% (n = 340,000) | activity change, % at 7.66 µM, hits read low | Giardia lamblia trophozoite viability; in the data active means activity change below about -80%; inconclusive means between about -30% and that limit;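 further: parasites exposed to compound for two days anaerobically before the ATP read; on the % scale 0 is the no-effect control and ±100 the full control effect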
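Each well holds 100 Giardia trophozoites and compound. After two days (48 hrs) at 37 deg C in anaerobic conditions, ATP is quantified by luminescence.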
MCF10A rerep: DNA re-replication induction in MCF 10a cells; MCF 10A DNA re-replication, Hoechst nuclear intensity, 48 h; Potency, µM (series often up to 46.1 µM), for the others: top-dose activity, positive = re-replication, hits mostly activators; actives 2.9% (n = 350,000); AID 624296; further: potency means the concentration at half of the fitted maximal effect; % of control where 0% means no effect; nearly all actives have a fitted effect of over 50% in size
Chronic BCR inh: inhibitors of chronic active B-cell receptor signaling; ABC-DLBCL IkBa-CBG/CBR reporter, luminescence ratio, 4 h; Potency, µM (titrated, usually from 46.1 µM), for the others: at the highest dose activity change, negative = inhibition, hits mostly inhibitors; actives 0.05% (n = 340,000); AID 493014; active means well fitted inhibition curve with a large enough effect in the signal ratio, with a control signal flat, not every such curve was filed as active; inconclusive means small, poorly fitted or top-dose-only effect, or effect the other way, or a change in a side signal; the % refers to the signal ratio;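 further: potency means the concentration at half of the fitted maximal effect; plate controls were basal doxycycline-induced cells for no effect and cells given 10 µM MG132 for full effect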
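Cell line TMD8 (human ABC DLBCL), stably expressing tet-inducible CBG68-IkBa fusion and CBR; IMDM/0.5% FBS; cpd up to 46 uM; dox induction, 4 h, 37C/5% CO2; dual luminescence; green/red ratio; MG132 control.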
RORgamma inh: inhibitors of mouse ROR gamma transcriptional activity; Potency, µM (top dose mostly 53.6 µM), inactives show at the highest dose activity change, negative = inhibition, hits mostly inhibitors; actives 5.4% (n = 310,000); P51450; Drosophila S2 Gal4-RORgamma UAS-luciferase reporter, 20 h; further: potency means the concentration at half of the fitted maximal effect; on the % scale 0 is the no-effect control and ±100 the full control effect; nearly all actives have a fitted effect of over 60% in size
Target sequence (P51450 whole entry, looked up, the tested form may be a part): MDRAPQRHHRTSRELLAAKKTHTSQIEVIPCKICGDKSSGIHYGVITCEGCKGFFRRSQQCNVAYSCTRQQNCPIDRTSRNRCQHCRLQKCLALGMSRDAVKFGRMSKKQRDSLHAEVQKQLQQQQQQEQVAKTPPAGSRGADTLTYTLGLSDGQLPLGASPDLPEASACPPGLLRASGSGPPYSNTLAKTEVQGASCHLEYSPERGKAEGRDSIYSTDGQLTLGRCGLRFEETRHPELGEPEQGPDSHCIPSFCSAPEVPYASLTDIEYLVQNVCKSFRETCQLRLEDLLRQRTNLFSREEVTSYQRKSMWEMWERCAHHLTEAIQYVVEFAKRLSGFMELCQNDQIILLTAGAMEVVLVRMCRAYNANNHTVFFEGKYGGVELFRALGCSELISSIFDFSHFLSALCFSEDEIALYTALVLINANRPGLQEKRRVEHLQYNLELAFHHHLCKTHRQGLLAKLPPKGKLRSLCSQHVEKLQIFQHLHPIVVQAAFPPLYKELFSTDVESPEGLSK
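Stable Schneider cell line, Gal4 DNA-binding domain fused to ROR gamma, UAS-luciferase. Cmpd 1 hr RT → CuSO4 700 uM final → 20 hr RT → luciferase reagent 10 min → luminescence.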
VP16 counter: inhibits Gal4-VP16 luciferase reporter, ROR gamma counter-screen | actives 3.5% (n = 310,000) | Potency, µM (doses to about 53.6 µM), without a hit: at the highest dose activity, negative = inhibition, usual class: inhibitors | Drosophila S2 Gal4-VP16 UAS-luciferase, luminescence, 20 h;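 further: Gal4-VP16 expression switched on by copper sulfate through the metallothionein promoter; potency means the concentration at half of the fitted maximal effect; on the % scale 0 is the no-effect control and ±100 the full control effect; nearly all actives have a fitted effect of over 50% in size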
SW480 rerep: DNA re-replication induction in SW480 cells | actives 1.8% (n = 340,000) | Potency, µM (top dose mostly 46.1 µM), for inactives: at the highest dose re-replication activation, actives largely listed as activators | AID 624297 | SW480 DNA re-replication, Hoechst DNA content imaging, 48 h; further: potency means the concentration at half of the fitted maximal effect; % of control where 0% means no effect; nearly all actives have a fitted effect of over 55% in size
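Compounds, transferred as 23 nL by pin tool, were incubated with cells for 48 hr; DNA content per nucleus was then quantified by Hoechst staining and fluorescence plate imaging.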
* marks the source's active call; other numbers are inactive results; ? = inconclusive; / = not tested or not shown; ! = not confirmed by another sample; [ ] = another dose, or the depositor's remark. In the library only some 8.3% were active in any assay of this set; here they are far more common. Unless noted, the call rests on the fitted dose curve; in most records, active means well fitted curve in the direction sought with a large enough effect; inconclusive means small, poorly fitted or top-dose-only effect, or another doubt; inactive means no such curve, though single readings can be large; an effect the other way counts as inactive or inconclusive.

SMILES | Giardia killer | MCF10A rerep | Chronic BCR inh | RORgamma inh | VP16 counter | SW480 rerep
CN(C)c1nc(/C=C(\C#N)C(N)=O)c(Cl)n1-c1ccc(F)cc1 | 14.8 | ? | -0.7% | -44.9% | ? | ?
CCOC(=O)c1cc2sccc2n1CCCN1C(=O)c2ccccc2C1=O | -7.5 | 20.6µM* | 0.2% | ? | ? | 9.5%
COC(=O)C1=C[C@@H](C(=O)OC)[C@@H]2C3=C(C(=O)[C@]2(C)NC(=O)c2ccccc2)[C@H](C)[C@@H]2C(=O)NC(=O)[C@@H]2[C@@H]3C1 | 23.4 | / | / | -12.3% | 2.4% | /
Cc1cc(C)n(-c2nc(NCCN(C)C)c3c4c(sc3n2)COC(C)(C)C4)n1 | 1.2 | ? | ? | 15.8µM* | -19.0% | ?
COc1cccc(CNc2ccc(S(N)(=O)=O)cc2)c1OC | -6.7 | 18.6% | -3.9% | 31.2% | 25.4% | 18.4µM*
COc1cccc(NC(=O)CN2C(=O)NC(C)(CC(C)C)C2=O)c1 (centres undefined) | -14.7 | -3.7% | -8.4% | 11.1% | -0.9% | 3.1%
O=C(CSc1nnc(NC(=O)C2CC(=O)N(c3ccc(F)cc3)C2)s1)NCC1CCCO1 (centres undefined) | 13.1 | 1.4% | 0.3% | -0.5% | -4.0% | 3.3%
CCn1ccnc1CN1CCc2c([nH]c3ccccc23)C1C(C)(C)C (centres undefined) | 15.5 | -0.8% | ? | 4.47µM* | ? | 17.5%
CCC(C)[C@H](NC(=O)N1CCn2c1nc1ccccc12)C(=O)NCCc1ccc(OC)c(OC)c1 (some centres undefined) | 20.6 | 13.3% | ? | 12.0% | -19.2% | -4.7%
CCOC(=O)Cc1c(C)nc2c(C#N)c[nH]n2c1=O | -0.4 | 1.5% | -8.0% | 4.3% | -10.9% | -1.1%
Cc1ccc(Nc2cc(C)nc(NCc3ccccc3)n2)cc1 | -4.7 | 18.4µM* | ? | ? | ? | ?
O=C(CC1N=C2c3ccccc3N=C(SCc3ccc(F)cc3)N2C1=O)NC1CCCCC1 (centres undefined) | / | / | 5.9% | / | / | /
CC(C)c1nnc(NC(=O)C2CCCN2C(=O)Nc2ccc(F)cc2)s1 (centres undefined) | -16.8 | -0.5% | 0.9% | -1.4% | -9.0% | -36.2%
CCn1c(=O)c(=O)n(CC)c2cc(S(=O)(=O)Nc3cc(C)ccc3C)ccc21 | -23.7 | 1.5% | 4.5% | 8.8% | -6.8% | 0.8%
S=C(NCc1ccco1)Nc1ccc(Br)cc1Cl | -16.5 | 18.2% | ? | 12.6µM* | -25.2% | 1.7%
Cc1cc(Cl)ccc1NC(=S)NCc1ccc(F)cc1 | -25.2 | -12.7% | ? | 6.31µM* | 7.08µM* | -0.4%[9.22 µM]
COc1ccc(/C=C/C(=O)c2ccccn2)cc1 | -22.3 | ? | ? | 11.2µM* | 11.2µM* | 10.5%
Cc1c(C(=O)NN)[nH]c2ccc([N+](=O)[O-])cc12 | 8.0 | 8.9% | ? | 11.2µM* | ? | -2.6%
Cc1ccc(S(=O)(=O)Nc2cccnc2)cc1 | 5.8 | 5.4% | -1.5% | 16.5% | -2.3% | -0.5%
O=C(CSc1ncnc2ccccc12)Nc1ccc2c(c1)OCO2 | ? | ? | ? | 36.6% | 16.5% | 0.1%
Cc1cc(C)c2cc3c(N)c(C(=O)N4CCc5ccccc5C4)sc3nc2c1 | 5.6 | -5.6% | 2.3% | -35.6% | 12.9% | 3.3%
CCC1=Nc2cc(C(=O)NCc3ccco3)ccc2Sc2ccc(Cl)cc21 | 7.0 | 3.66µM* | ? | -5.8%[10 µM] | 5.2% | 7.94µM*
Cc1cc(C)nc(NC(=O)c2ccc([N+](=O)[O-])o2)n1 | ? | 13µM* | 1.8% | -33.6% | -13.1% | 8.2µM*
CCOc1cc(/C=N/NC(=O)Cc2ccc(C(F)(F)F)cc2[N+](=O)[O-])c(Br)cc1OC | 4.2 | ? | -5.9% | -22.9% | ? | -7.3%
Cc1cccc(C(=O)Nc2nnc(-c3ccc(C(C)(C)C)cc3)s2)c1 | -10.7 | 9.7% | 18.3% | 14.1µM* | 4.3% | 20.1%
SMILES | Giardia killer | MCF10A rerep | Chronic BCR inh | RORgamma inh | VP16 counter | SW480 rerep
COc1ccc(NC(=O)c2ccc(Br)c(S(=O)(=O)N3CCOCC3)c2)cc1 | -5.4 | -2.2% | -0.8% | 30.6% | -8.7% | 7.9%
COc1ccc(CNc2cc(C)nc3ncnn23)c(OC)c1 | -3.8 | ? | ? | -22.9% | 11.2µM* | -1.3%
CC(C)(C)OC(=O)N(Cc1ccccc1)Cc1ccccc1OCc1cccc(NC(=O)c2ccccc2)c1 | -3.8 | ? | / | / | / | -0.1%
COCCNC(=S)N/N=C(\C)c1ccc(O)cc1 | 11.7 | 14.6% | -9.6% | 22.4µM* | ? | ?
CC(=O)NC(=S)Nc1sc2c(c1C#N)CCCCC2 | 7.4 | ? | ? | 11.2µM* | 8.91µM* | -6.7%
O=C(Nc1ccc(N2CCCCC2)cc1)c1ccccc1 | ? | -7.6% | ? | 3.55µM* | ? | -4.6%
COc1ccc(C2CC(=O)c3c(O)cc(O)cc3O2)c(CC=C(C)C)c1OC (centres undefined) | 1.6 | ? | / | / | / | ?
CC(C)(C)NC(=O)C(OC(=O)Cn1nnc(-c2ccc(F)cc2)n1)c1ccncc1 (centres undefined) | 5.1 | 20.6µM* | 0.5% | -20.9%[10 µM] | -0.5% | 12.4%
Cc1cc(OCC(=O)Nc2ccncc2)ccc1[N+](=O)[O-] | -16.8 | 16.2% | 0.9% | 5.01µM* | ? | -1.7%
CCc1ccc2oc(C(=O)N3CCN(c4ccccc4OC)CC3)cc(=O)c2c1 | 5.6 | 11.6µM* | -12.0% | 37.5% | -3.1% | ?
COc1cc(CCCN2C(=S)NC[C@H]2Cc2ccc(O)cc2)cc(OC)c1OC | -10.3 | -12.1% | -15.3% | 33.4% | -9.4% | -1.7%
CC(=O)Nc1ncc(Cc2cccc(Cl)c2)s1 | -7.0 | 13.2% | -14.8% | -19.8% | ? | ?
O=C(O)CCCCCN1C(=O)/C(=C/c2ccncc2)SC1=S | 7.9 | ? | ? | 11.2µM* | 10µM* | ?
O=C(c1cc2ccccc2cc1O)N1CCN(c2ccc([N+](=O)[O-])cc2)CC1 | -4.1 | 0.6% | 13.0% | / | / | 18.7%
CCOC(=O)c1c(NC(=O)CN(CC)CC)sc2c1CCC2 | -5.7 | ? | 5.1% | 12.6µM* | ? | -3.5%
CCN(C(=O)CSc1nc2cc(C(=O)O)ccc2c(=O)n1-c1ccccc1F)C1CCS(=O)(=O)C1 (centres undefined) | 16.7 | -1.3% | / | / | / | 0.2%
